Data as given in PubChem BioAssay.
Inconclusive results are not listed. Calls of active or inactive are those of the source.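 Rule for the calls, unless noted: active = Her2 level under about 52% in both replicate screens, with viability over 70% of control (limit read from the data); inconclusive = Her2 under the limit in one screen only, or viability under 70%; inactive = Her2 level above the set limit.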

How the values were obtained:
[1] = Her2 expression decrease, cell viability multiplex – SKBR3 breast tumor cells, AlphaScreen, ATP viability, primary screen (AID 461); settings: SKBR3 Her2 protein level, 18-24 h, measured here: SKBR3 viability, ATP luminescence, at 10 µM;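 for Her2 level: lower value means less Her2 protein in the cells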;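 for viability: percent of carrier control wells set as 100% viability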
[2] = target: Receptor tyrosine-protein kinase erbB-2 (Homo sapiens) (UniProt P04626); assay: as above; settings: 18-24 h, at 10 µM, stronger effect = lower value
[3] = reduced viability of SK-BR-3 breast cancer cells – cell-based, 24 h, human, pilot screen (AID 572;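 active = viability at or below 10% of carrier control in both of two separate runs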;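 note: compound exposure lasted between 18 and 24 h rather than exactly 24 h; 100% = carrier-treated control wells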); settings: SK-BR-3 viability, CellTiter-Glo luminescence, at 10 µM, stronger effect = lower value
[4] = HUVEC growth inhibition – cell-based, human, primary screen (AID 575;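 active = viability at or below 30% in both replicate assays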;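 note: 100% = median of untreated cell wells with 0.1% DMSO on each plate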); settings: HUVEC proliferation, CellTiter-Glo luminescence, 72 h; at 10 µM; stronger effect = lower value
[5] = H69AR cell proliferation blockers – human, duplicate replicates, primary screen (AID 580;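 active = viability at or under a set limit in both replicates, limit being median viability minus 3 SD, cut at about 48% in these data, passing the limit was not always enough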;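 note: 100% = mean luminescence of untreated wells and 0% = no signal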); settings: H69AR lung tumor cells viability, ATP luminescence, 72 h; at 10 µM; stronger effect = lower value
[6] = MRP1 drug-resistance reversers in H69AR cells – cell-based, doxorubicin co-treatment, pilot screen (AID 601;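 active = viability loss from added drug above about 55%, and viability with drug at most 40%, in both replicates, limit read from the data, passing the limit was not always enough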); settings: CellTiter-Glo, 72 h, at 10 µM; for differential viability (reversal): stronger effect = higher value
[7] = yeast transport mutant growth inhibition pilot in 384-well plates, post-Golgi transport modulator project (AID 636; in the data active = inhibition above about 31%); settings: absorbance 615 nm, about 18 h, stronger effect = higher value
[8] = growth suppression of yeast trafficking mutant, preliminary HTS, modulators of trafficking downstream of Golgi apparatus project, 1536-format plate, OD 615 nm (AID 637; in the data active = inhibition above about 30%); settings: yeast transport mutant growth, absorbance 615 nm, 18 h; stronger effect = higher value
[9] = S. cerevisiae growth inhibition in permissive medium (OD615), pilot counter-assay for S. cerevisiae lifespan shortening project, permissive growth control (AID 705;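 active = growth inhibition above 25% in both replicates, a cutoff set 3 SD above the mean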); settings: OD615, 24 h, at 10 µM, stronger effect = higher value
[10] = S. cerevisiae growth inhibition in restrictive medium, OD615, pilot screen, restrictive growth control, yeast lifespan reduction project (AID 706;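 active = growth inhibition above a set limit, 3 SD over mean compound inhibition, in both replicates, cut at about 43% in these data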;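 note: modified DeaD lifespan yeast strain shifted to restrictive glucose medium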); settings: OD615, 48 h, at 10 µM, stronger effect = higher value
[11] = doxorubicin toxicity protection in MRP-1 cells – H69AR cells, CellTiter-Glo, duplicate, MRP-1 activator project, pilot screen (AID 807;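 active = viability increase at or above a cutoff of the median across tested compounds plus 3 SD, cut at about 8.5% in these data, passing the limit was not always enough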;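 note: compound pretreatment 18-22 h then 72 h combined with doxorubicin; 0% = doxorubicin alone and 100% = vehicle without doxorubicin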); settings: H69AR viability with doxorubicin, CellTiter-Glo luminescence; at 10 µM; stronger effect = higher value
[12] = viability of HCT116 without oncogenic beta-catenin – human colon tumor cells, pilot screen (AID 823;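 active = cell viability at or below a set limit in both duplicate runs, the limit being the all-compound median minus 4 SD, cut at about 23% in these data, passing the limit was not always enough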;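 note: 0% = wells killed by 20 µM Hyamine and 100% = untreated DMSO cell wells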); settings: HCT116 beta-catenin knockout viability, CellTiter-Glo, 60 h; at 10 µM; stronger effect = lower value
[13] = viability of PTEN-null HCT116 cells – cell-based, HCT116 clonal line, CellTiter-Glo, pilot screen (AID 824;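 active = viability at or below 27.92% in each of two runs, the all-compound median minus 4 SD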;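 note: 0% = 20 µM Hyamine control and 100% = vehicle cell control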); settings: HCT116 PTEN-deleted viability, 60 h, at 10 µM, stronger effect = lower value
[14] = RAM pathway blockade in budding yeast – dse1pr::URA3 reporter, 5-FOA selection, pilot screen (AID 869;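 active = inhibition over a set limit, the all-compound mean plus 3 SD, in both replicate runs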;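 note: 0% = DMSO wells with no growth and 100% = 10 µM 1-NA-PP1 with full growth; RAM network block rescues cells from 5-FOA so hits raise OD615 growth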); settings: S. cerevisiae dse1pr::URA3 5-FOA growth, OD615, 2 d; at 10 µM; stronger effect = higher value; strain carries analog-sensitive mutant Cbk1 kinase
[15] = RAM signaling pathway blockade in yeast – S. cerevisiae, Pdr1DBD-CYC8 efflux-inhibited sensitized strain, primary screen (AID 1298;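 active = RAM network inhibition above 8.4% in each of two replicates, 3 SD over the compound average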;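 note: 0% = DMSO untreated cells without growth and 100% = 10 µM 1-NA-PP1 full growth; higher means more yeast growth rescued from 5-FOA killing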); settings: S. cerevisiae cbk1-as DSE1-URA3 strain, 5-FOA growth OD615, 2 d; at 50 µM; stronger effect = higher value
[16] = H69AR cells + 2 uM doxorubicin, measured here: viability with 2 uM doxorubicin, stronger effect = lower value
[17] = H69AR cells, compound alone cytotoxicity

Sequence of Receptor tyrosine-protein kinase erbB-2 (Homo sapiens) (P04626 whole entry, looked up): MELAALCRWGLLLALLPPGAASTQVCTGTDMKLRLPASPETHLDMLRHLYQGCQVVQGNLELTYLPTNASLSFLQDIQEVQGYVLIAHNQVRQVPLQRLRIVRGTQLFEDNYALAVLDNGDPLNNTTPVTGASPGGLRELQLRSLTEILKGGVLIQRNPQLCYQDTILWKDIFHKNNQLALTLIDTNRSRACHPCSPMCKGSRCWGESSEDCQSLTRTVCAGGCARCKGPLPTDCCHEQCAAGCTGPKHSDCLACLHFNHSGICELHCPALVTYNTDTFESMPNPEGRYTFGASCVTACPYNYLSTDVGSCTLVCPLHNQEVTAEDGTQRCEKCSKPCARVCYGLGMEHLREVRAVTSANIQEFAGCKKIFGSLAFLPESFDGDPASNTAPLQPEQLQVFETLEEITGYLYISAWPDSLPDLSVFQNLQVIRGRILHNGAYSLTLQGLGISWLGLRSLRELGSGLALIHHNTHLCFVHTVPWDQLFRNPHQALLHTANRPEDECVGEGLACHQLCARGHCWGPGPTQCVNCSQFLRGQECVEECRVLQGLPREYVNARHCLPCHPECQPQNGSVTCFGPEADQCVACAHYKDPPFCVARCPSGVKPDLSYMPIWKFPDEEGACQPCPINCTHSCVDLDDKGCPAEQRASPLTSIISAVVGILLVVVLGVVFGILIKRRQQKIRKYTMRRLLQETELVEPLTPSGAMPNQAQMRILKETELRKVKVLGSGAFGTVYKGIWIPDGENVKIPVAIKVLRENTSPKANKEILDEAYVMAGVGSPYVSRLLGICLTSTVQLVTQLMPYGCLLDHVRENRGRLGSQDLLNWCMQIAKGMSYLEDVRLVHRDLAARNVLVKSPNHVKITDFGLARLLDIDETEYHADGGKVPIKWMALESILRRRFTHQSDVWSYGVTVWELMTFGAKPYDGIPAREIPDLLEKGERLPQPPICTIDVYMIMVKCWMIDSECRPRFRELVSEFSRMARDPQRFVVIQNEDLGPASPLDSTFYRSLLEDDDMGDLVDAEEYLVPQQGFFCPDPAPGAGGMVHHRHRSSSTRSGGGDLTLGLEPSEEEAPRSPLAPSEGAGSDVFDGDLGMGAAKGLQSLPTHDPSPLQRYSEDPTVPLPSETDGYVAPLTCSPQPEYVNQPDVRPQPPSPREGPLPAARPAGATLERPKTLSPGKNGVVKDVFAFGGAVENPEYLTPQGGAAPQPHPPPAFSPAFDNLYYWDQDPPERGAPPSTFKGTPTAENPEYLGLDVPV

| SMILES | viability [1] [%] | Her2 level [2] | viability [3] | viability [4] | viability [5] | differential viability (reversal) ([6]; H69AR cells + 2 uM doxorubicin) | viability [6, 16] [%] | viability [6, 17] [%] | inhibition [7] | inhibition [8] | growth inhibition [9] | growth inhibition [10] | viability increase [11] | viability [12] | viability [13] | inhibition [14] | RAM network inhibition [15] |
| --- | --- | --- | --- | --- | --- | --- | --- | --- | --- | --- | --- | --- | --- | --- | --- | --- | --- |
| CCc1nc2sc(C)c(C)c2c(=O)n1CCO | 106 | 85% (inactive) | 106% (inactive) | 104% (inactive) | 94.7% (inactive) | 4.12% (inactive) | 90.6 | 94.7 | -6.23% (inactive) | -3.67% (inactive) | -1.03% (inactive) | 0.805% (inactive) | -1.82% (inactive) | 104% (inactive) | 102% (inactive) | 0.35% (inactive) | 2.87% (inactive) |
| N#CC(C(=O)Nc1ccccc1)=C1CCCCC1 | 99 | 89.5% (inactive) | 99% (inactive) | 85.5% (inactive) | 109% (inactive) | 14.8% (inactive) | 94.2 | 109 | -4.67% (inactive) | -3.55% (inactive) | -25.1% (inactive) | -18.8% (inactive) | 1.71% (inactive) | 91.2% (inactive) | 102% (inactive) | 1.52% (inactive) | 4.92% (inactive) |
| Cc1cc(C)n(-c2cc(N3CCOCC3)ncn2)n1 | 101 | 90.5% (inactive) | 101% (inactive) | 93.2% (inactive) | 91.7% (inactive) | 2.58% (inactive) | 89.1 | 91.7 | -3.47% (inactive) | 3.67% (inactive) | -3.3% (inactive) | 12.9% (inactive) | -1.2% (inactive) | 93% (inactive) | 93.1% (inactive) | 0.035% (inactive) | 2.04% (inactive) |
| Cc1ccc(C)c2[nH]c(=O)c(CCNC(=O)c3ccc(S(=O)(=O)N(C)C)cc3)cc12 | 121 | 114% (inactive) | 121% (inactive) | 88.1% (inactive) | 82.3% (inactive) | -1.57% (inactive) | 83.9 | 82.3 | -4.13% (inactive) | -4% (inactive) | -2.9% (inactive) | -22.2% (inactive) | -4.33% (inactive) | 93.2% (inactive) | 81.5% (inactive) | 2.99% (inactive) | 3.23% (inactive) |
| CCOc1cccc(OCCCCn2ccnc2)c1 | 87 | 75.5% (inactive) | 87% (inactive) | 97.3% (inactive) | 85.4% (inactive) | -3.44% (inactive) | 88.8 | 85.4 | 3.92% (inactive) | -2.46% (inactive) | -3.35% (inactive) | -16.8% (inactive) | -0.4% (inactive) | 49% (inactive) | 62.3% (inactive) | 2.19% (inactive) | 1.84% (inactive) |
| CC(=O)NCCc1nc2ccccc2[nH]1 | 94 | 104% (inactive) | 94% (inactive) | 91.9% (inactive) | 93.7% (inactive) | -1% (inactive) | 94.7 | 93.7 | -5.2% (inactive) | -2.33% (inactive) | -3.03% (inactive) | 6.51% (inactive) | -0.62% (inactive) | 107% (inactive) | 97% (inactive) | -0.365% (inactive) | 2.3% (inactive) |
| CN(C)CCN1C(=O)C(O)=C(C(=O)c2cc3ccccc3o2)C1c1ccc(N(C)C)cc1 (stereo not given) | 98.5 | 105% (inactive) | 98.5% (inactive) | 94.1% (inactive) | 90.2% (inactive) | 1.66% (inactive) | 88.5 | 90.2 | -3.47% (inactive) | 1.17% (inactive) | -14.2% (inactive) | -14.1% (inactive) | -0.2% (inactive) | 105% (inactive) | 103% (inactive) | 0.685% (inactive) | 2.42% (inactive) |
| CCN1CCN(C(=O)c2cn(CC)c3ccc(S(=O)(=O)N(C)C)cc3c2=O)CC1 | 85.5 | 104% (inactive) | 85.5% (inactive) | 100% (inactive) | 107% (inactive) | 11% (inactive) | 96.5 | 107 | 0% (inactive) | -1% (inactive) | -7.52% (inactive) | -18% (inactive) | -2.35% (inactive) | 101% (inactive) | 93.7% (inactive) | 2.08% (inactive) | -1.09% (inactive) |
| COCCNC(=O)CN1CCN(Cc2cccc(Cl)c2)C1=O | 102 | 112% (inactive) | 102% (inactive) | 99.3% (inactive) | 103% (inactive) | 17.5% (inactive) | 85.4 | 103 | -5.47% (inactive) | -3.93% (inactive) | 6.16% (inactive) | 1.19% (inactive) | -0.8% (inactive) | 102% (inactive) | 95.5% (inactive) | 0.485% (inactive) | -0.14% (inactive) |
| Oc1ccc(-c2n[nH]c(=S)n2Cc2ccccc2)cc1 | 90.5 | 120% (inactive) | 90.5% (inactive) | 112% (inactive) | 105% (inactive) | 2.54% (inactive) | 102 | 105 | 5.45% (inactive) | -2.83% (inactive) | 5.8% (inactive) | -5.84% (inactive) | -1.84% (inactive) | 101% (inactive) | 91.2% (inactive) | 0.655% (inactive) | -0.9% (inactive) |
